# Screening data deposited in PubChem BioAssay by National Center for Advancing Translational Sciences (NCATS).
# This is one part of a sample in which hits are shown more often than they occur.
# Pf Dd2 growth: inhibitors of Plasmodium falciparum Dd2 growth; 120,000 compounds, 4.3% hits; AID 1347417; P. falciparum Dd2 growth, SYBR Green, 72 h; Potency, µM (highest dose often 28.9 µM), inactives show at the top dose activity, negative = inhibition, most hits filed as inhibitors; active means well fitted inhibition curve with a large enough effect;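 further: plate controls were DMSO vehicle for no effect and reference drug for full effect; nearly all actives have a fitted effect of over 65% in size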
#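 Readout: SYBR Green fluorescence, 485 nm excitation, 535 nm emission, after ~16 h lysis at 37C. Before that, Dd2-infected red cells (2.5% hematocrit) grew 72 h with compound, 29 uM top final concentration.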
# Starred values were filed as active, the others as inactive; i = inactive; [ ] = another dose, or the depositor's remark. Potency means the concentration at half of the fitted maximal effect.
SMILES,Pf Dd2 growth
CNC(=O)[C@@H]1CN(C(=O)c2ccc(Cl)cc2OC)C[C@H]1c1nc(C)no1,9%
COc1ncccc1-c1nccc2c(=O)cc(-c3cccnc3)oc12,-8%[44.1 µM]
Cc1cc2cc(C(=O)N3CCC4(CC3)C(=O)N(C)c3ccccc34)ccc2o1,-22%
CCOc1ccc(-c2nc(C3CC(=O)N(c4ccc(F)cc4)C3)no2)cc1OCC (configuration not stated),-5%
CCOc1ccc(C(=O)N2CCC[C@H]2c2nc(-c3ccccc3)no2)cc1,-3%
CC(C)N1CNC(=O)C12CCN(C(=O)c1ccc(Cl)cc1)CC2,17%
COCCNC(=O)C(=O)Nc1ccc2nc3n(c(=O)c2c1)CCCCC3,-17%
O=c1[nH]c(C2CCN(CC3CCCC3)CC2)nc2ccc(F)cc12,-6%
O=C(NCC1CCN(Cc2cccc(Cl)c2)CC1)c1cc2ccc3cccnc3c2[nH]1,7.9µM*
COc1ccc(N2CC(C(=O)NCCCc3ccccc3)NC2=O)cc1 (configuration not stated),-3%
COc1cccc(CN2C(=O)OC3(CCN(Cc4c[nH]c5ccccc45)CC3)C2(C)c2cccnc2)c1 (configuration not stated),0.79µM*
CCOc1ccc(CNCc2c(C(=O)O)n(Cc3ccc(OC)cc3)c3ccccc23)cc1,10µM*
O=S(=O)(Nc1nc2n(n1)C(c1ccc(F)cc1)C=C(c1ccccc1)N2)c1ccc(Cl)cc1 (configuration not stated),-16%
COc1ccc(C(=O)N2CCCC3(CNc4ccccc4[S+](=O)([O-])N3)C2)cc1 (configuration not stated),6%
O=C(Nc1ccc(F)c(Cl)c1)N1CCC2(CC1)Oc1ccccc1C(=O)N2Cc1ccccc1F,3%
CCOC(=O)c1cc(-c2ccc(OC)cc2)nn1Cc1ccccc1,-1%
Cc1noc([C@@H]2CN(C(=O)c3cc(C)oc3C)C[C@H]2CO)n1,-14%
CCCN(CCC)CCCNC(=O)C1CCN(S(=O)(=O)CC)CC1,61%
Cc1nc2c(OCC(=O)OC(C)(C)C)cccn2c(=O)c1-c1cc(C)n(-c2ccc(Cl)cc2)n1,i
CN(C)c1ccc(NC(=O)CN2C(=O)c3ccccc3Sc3ccc(C(=O)N4CCCC4)cc32)cc1,10µM*
CC1=C[C@@H](CNC(=O)c2cccnc2)[C@H](C(C)C)C[C@H]1CC(=O)NC1CCCC1,i
O=C1NCCCN1C1CCN(Cc2cccc(C(F)(F)F)c2)CC1,i
CCc1sc(Nc2cccc(C)c2)nc1-c1cc2cccc(OC)c2oc1=O,-1%
COC1C(=O)N(C2CCN(C(=O)Cc3cccnc3)CC2)C12CCOCC2 (configuration not stated),12%
O=C1CSC2(C(=O)N(Cc3cccc(C(F)(F)F)c3)c3ccccc32)N1c1ccc(F)c(F)c1 (configuration not stated),11µM*
SMILES,Pf Dd2 growth
c1ccc(-c2noc(-c3ccn4c(CN5CCN(c6ccccc6)CC5)nnc4c3)n2)cc1,-19%
Cc1c(/C=C(\C#N)C(=O)Nc2cccc(Cl)c2)c2ccccc2n1Cc1ccccc1Cl,3.2µM*
CCS(=O)(=O)N[C@H](Cc1ccccc1)C(=O)N1CCOCCNC(=O)CC1,9%
CCn1ccc(C(=O)N2CCC(C(=O)N3CCCCCCNC(=O)CC3)CC2)n1,24%
CCC(=O)N1CCc2cc(Br)cc(S(=O)(=O)N3CCCC(C(=O)Nc4ccc(OC)cc4OC)C3)c21 (configuration not stated),19%
COc1ccc(S(=O)(=O)N(CCc2ccccc2)CC(=O)NCc2ccccc2)cc1,i
Cc1noc2c(NCCN3CCOCC3)cc(-c3ccc(Cl)cc3)nc12,-13%[44.1 µM]
COc1ccc(Cl)cc1NC(=O)c1c(OC)cc(=O)n2c1CCCC2,50%
O=C1[C@@H]2C[C@@H](CN2Cc2nccs2)Oc2ccccc2N1CC1CC1,i
O=C1c2c(nc(CNc3ccc(OC(F)(F)F)cc3)n2Cc2ccccc2)NCCN1CCN1CCOCC1,5µM*
COc1ncccc1-c1nc(N2CCOCC2)cc2c1CN(CC(F)(F)F)C2=O,77%[44.1 µM]
O=c1n(-c2ccncc2)nc2n1CCN(Cc1ccccc1)C2,-3%[44.1 µM]
CC(C)C(=O)Nc1ccc(C2(C(=O)N3CCN(c4ccccc4)CC3)CCCCC2)cc1,7.9µM*
O=C(C1CCCCC1)N1CCC2(CN[S+](=O)([O-])c3cnccc3O2)C1 (configuration not stated),20%
COc1cc(OC)cc(N2C(=O)N(CC(=O)c3ccc(F)cc3)c3ccccc3S2(=O)=O)c1,8.9µM*
O=C(O)c1cccc2c1CCN2S(=O)(=O)c1ccccc1F,-25%
COc1cccc(NC(=O)N(CCC(C)C)C2CCN(C(C)C)CC2)c1,i
